# About 1,300 (0.41%) of roughly 320,000 compounds were called active. Another 3% or so got no clear call; they are omitted. The rule behind the calls is not given here. A selection follows. Potency and affinity values are given separately.
# Experiment: growth inhibition of non-replicating M. tuberculosis (AID 488890);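 note: plate controls were DMSO cells for no effect and high antibiotic wells for full effect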
# Conditions: Mycobacterium tuberculosis non-replicating, at 25 µM, stronger effect = higher value
row,Structure (SMILES),inhibition
1,CSc1nc2n(n1)C(C)C1=C(CCCC1=O)N2 (centres undefined),-15.3%
2,CC(=O)Nc1ccc(NC(=O)c2ccc(S(=O)(=O)N(C)c3ccccc3)cc2)cc1,-4.01%
3,COc1ccc(C(=O)OCc2c(-c3ccccc3)ncc3ccccc23)cc1,14.9%
4,Cc1cccc(C(=O)NCCC(=O)Nc2ccc(C#N)cc2)c1,-25.3%
5,Cc1cccc2nc(CSc3ccccc3C(=O)O)cn12,24.4%
6,Cc1cc(C)cc(NC(=O)C2CCCN(c3ncccn3)C2)c1 (centres undefined),0.57%
7,c1cc(-c2cc3cc4c(cc3cn2)OCO4)cs1,53.8%
8,O=S(=O)(c1cc(Cl)ccc1Cl)N1CCN(c2ccccn2)CC1,6.68%
9,O=S(=O)(CCN1CCN(c2ccccn2)CC1)c1ccc(F)cc1,3.07%
10,CC(=O)Cn1c2ccccc2n2nc(CCC(=O)O)c(=O)nc12,-25.9%
11,CC1CCN(C(=O)COC(=O)c2cc3ccccc3oc2=O)CC1,11.8%
12,CC1CCN(C(=O)c2cc3ccccc3cc2O)CC1,62%
13,O=C(OCC(=O)N1CCCC1)c1ccccc1O,71.7%
14,O=C(COc1ccc(Cl)cc1)OCC(=O)N1CCCCCC1,70.8%
15,O=C(OCC(=O)N1CCN(C(=O)COC(=O)c2ccc(O)cc2O)CC1)c1ccc(O)cc1O,-2.13%
16,Cc1cccc(C(=O)OCC(=O)N2CCCCCC2)c1,12%
17,O=C(c1cc2ccccc2cc1O)N1CCCC1,5.6%
18,NC(=O)C1CCN(C(=O)COc2ccc(Nc3ccccc3)cc2)CC1,24.7%
19,O=[N+]([O-])c1cccc(-c2csc(N/N=C/c3cccc(O)c3)n2)c1,4.67%
20,COc1ccc(C(OC(=O)c2ccco2)C(=O)NC2CCCC2)cc1 (centres undefined),-11.4%
21,CCc1ccc(C(=O)NCc2cnn(C)c2)s1,6.54%
22,Cc1ccc(SCC(=O)O/N=C(\N)c2cccnc2)cc1,67.7%
23,O=C(/C=C/Nc1ccc(Oc2ccccc2Cl)cc1)c1ccco1,61.8%

row,Structure (SMILES),inhibition
1,Cc1cccc(-n2ccnc2SCC(=O)Nc2nccs2)c1,15.5%
2,O=C(Cc1nc2ccccc2[nH]1)c1ccc([N+](=O)[O-])cc1,6.15%
3,O=C(NCc1nc2ccccc2[nH]1)c1ccc([N+](=O)[O-])cc1,4.71%
4,Cc1cc(C(=O)CN2C(=O)C(=O)N(Cc3ccco3)C2=O)c(C)n1CCc1ccccc1,54.3%
5,Cc1ccnc(NC(=O)COc2ccc3oc4c(c3c2)CCCC4)c1,76.9%
6,Cc1cccc(NC(=O)COc2ccc3oc4c(c3c2)CCCC4)n1,75.9%
7,COc1ccc(CNC(=O)Nc2ccc([N+](=O)[O-])cc2)cc1,-6.85%
8,O=C(NCCCn1ccnc1)c1ccc(Cl)c(S(=O)(=O)N2CCOCC2)c1,2.9%
9,C/C(CC(=O)Nc1cccnc1)=N\NC(=O)C(=O)Nc1cccc(C)c1,6.84%
10,CCOCCn1ccc2c(OCC(=O)Nc3ccccc3F)cccc2c1=O,4.93%
11,Cc1ccc(OCCNC(=O)c2cccc(C)c2)cc1,49.8%
12,COc1cccc(OCCNC(=O)c2ccc(C)cc2)c1,37.6%
13,COc1cccc(OCCNC(=O)c2cccc(OC)c2)c1,7.64%
14,O=C(NCCOc1ccccc1)c1cc(C(=O)NCCOc2ccccc2)cc([N+](=O)[O-])c1,-6.28%
15,CCCN(C(=O)c1ccco1)c1nnc(-c2ccccc2C)s1,72.7%
16,COc1cc(C(=O)N[C@H](C(=O)NC2CCCCCC2)C(C)C)cc(OC)c1OC,2.31%
17,O=C(COC(=O)c1cc(Br)ccc1O)Nc1ccc2c(c1)OCCO2,76.5%
18,O=C(COC(=O)c1cc(Cl)ccc1O)Nc1ccc2c(c1)OCCO2,71.7%
19,Cc1ccc(C(=O)OCC(=O)Nc2ccc3c(c2)OCO3)c(O)c1,-15.4%
20,O=C(COC(=O)c1cccnc1Cl)c1ccc2c(c1)OCCO2,5.13%
21,CC1=C(C(=O)OCc2ccccc2)C(c2ccc([N+](=O)[O-])cc2)NC(=O)N1 (centres undefined),8.66%
22,Cc1ccc(-n2cc3c(=O)n(C)c(=O)n(C)c3c2)cc1C,13.7%
23,COc1cc2[nH]c(=S)nc(NCc3cccs3)c2cc1OC,-37%

row,Structure (SMILES),inhibition
1,CCOC(=O)c1ccc(NC(=O)CCC(=O)OC)cc1,3.53%
2,COC(=O)c1ccc(NC(=O)NS(=O)(=O)c2ccc(C)cc2)cc1,16.8%
3,CCOC(=O)CC(=O)Nc1ccc(C)cc1,60.5%
4,CCOC(=O)c1ccc(S(=O)(=O)NNS(=O)(=O)c2ccc(C)cc2)cc1,3.23%
5,COC(=O)C(C)NC(=O)c1ccc(C(C)(C)C)cc1 (centres undefined),-13.9%
6,Cc1oc(-c2ccccc2F)nc1CS(=O)(=O)CC(=O)NCCCc1ccccc1,-19.5%
7,Cc1ccc(C(C)NC(=O)c2ccco2)cc1 (centres undefined),71.4%
8,CCC(=O)C1CCCN(C(=O)CCc2nnc(-c3ccc4c(c3)OCO4)o2)C1 (centres undefined),-3.37%
9,O=C(O)c1ccccc1N=N/C(=N/Nc1cc(S(=O)(=O)O)ccc1O)c1ccccc1,-12.5%
10,Oc1ccccc1N=N/C(=N/Nc1ccccc1O)c1ccccc1,22.9%
11,CC(=O)OC(C(=O)NC1CCCCC1)c1ccncc1 (centres undefined),-2.68%
12,CSC1=NSC2=NC(=O)/C(=C/c3coc4ccccc4c3=O)C(=N)N12,-10.1%
13,CSC1=NSC2=NC(=O)/C(=C\c3coc4ccccc4c3=O)C(=N)N12,-4.28%
14,CCOc1ccc(Nc2ccc(N3C(=O)CCC3=O)cc2[N+](=O)[O-])cc1,7.14%
15,Cc1sc(NC(=O)c2cccc(N3C(=O)CCC3=O)c2)nc1-c1ccccc1,-5.52%
16,CCN(CC)S(=O)(=O)c1cccc(-c2nnc(SCC(=O)NC)n2N)c1,-7.59%
17,COc1ccc(NC(=O)CCC(=O)c2cccs2)cc1Cl,1.43%
18,Cc1ccc(N/C=C/C(=O)c2cccs2)cc1C,35.6%
19,COc1cc(NC(=O)C/C(C)=N/NC(=O)c2cccc(O)c2)c(OC)cc1Cl,45.4%
20,Cc1ccc(NC(=O)COC(=O)CCC(=O)c2cccs2)cc1,69%
21,Cc1ccc(NC(=O)CCC(=O)c2cccs2)cc1,8.3%
22,Cc1ccc(NC(=O)COC(=O)CCC(=O)c2cccs2)cc1C,59.8%
23,COc1ccc(NC(=O)CCC(=O)c2cccs2)c(OC)c1,-6.26%

row,Structure (SMILES),inhibition
1,COc1cc(NC(=O)C/C(C)=N/NC(=O)c2ccccn2)c(OC)cc1Cl,69.5%
2,O=C(CSc1n[nH]c(-c2ccc(S(=O)(=O)NC3CCCCC3)cc2)n1)N1CCCC1,12.1%
3,O=C(CCc1nc2ccccc2c(=O)[nH]1)NCCN1C(=O)S/C(=C\c2ccccc2Cl)C1=O,7.97%
4,O=c1c2ccccc2n(Cc2cccc(F)c2)c(=O)n1C1CCCC1,7.83%
5,CC(C)C[C@@H](CN(N=O)[C@@H](Cc1ccccc1)CN(C)N=O)N(CCc1ccccc1)N=O,1.78%
6,CCOc1ccc(N2C(=O)CC(NC3CCCCNC3=O)C2=O)cc1 (centres undefined),61.4%
7,Cc1ccccc1NC(=O)Nc1ccccn1,1.67%
8,COc1ccc(-c2cc(C(F)(F)F)nc(-n3ccnc3C)n2)cc1,31%
9,O=C(COC(=O)CNS(=O)(=O)c1ccc(Br)cc1Cl)NC1CC1,-8.59%
10,Cc1ccc(NC(=O)Cc2cccs2)cc1Cl,13.4%
11,O=C(Nc1ccc(Cl)cc1)c1cccs1,76.6%
12,O=C(CCC(=O)c1cccs1)NCc1ccc(Cl)cc1,3.45%
13,Cc1ccc(NC(=O)CCC(=O)c2cccs2)cc1F,14.5%
14,O=c1c2ccccc2ncn1CCCSc1ccc(Cl)cc1,72.5%
15,O=C(c1ccccc1CCc1ccccc1)N1CCCC1,7.78%
16,CCC(=O)Nc1ccc(Br)cn1,8.41%
17,CCCCC(=O)Nc1ccc(Br)cn1,6.83%
18,CCN(C(=O)COC(=O)c1cc([N+](=O)[O-])ccc1N1CCOCC1)C1CCS(=O)(=O)C1 (centres undefined),-18.3%
19,Cc1nc2nc3c(c(=O)n2[nH]1)CCC3,-0.78%
20,CC1CCc2c(nc3nc[nH]n3c2=O)C1 (centres undefined),14.7%
21,Cc1cccc(NC(=S)NCC(c2cccnc2)N2CCOCC2)c1C (centres undefined),-1.94%
22,CCOc1ccc(N2C(=O)CC(N(CCc3ccc(OC)c(OC)c3)C(=O)/C=C/C(=O)O)C2=O)cc1 (centres undefined),16.4%
23,CCOC(=O)COc1ccc(/C=C2/C(=O)NN(c3ccc(F)cc3)C2=O)cc1OC,79.2%

row,Structure (SMILES),inhibition
1,COc1cc(/C=C2/SC(=S)N(C)C2=O)ccc1OC(=O)c1ccco1,31.5%
2,COc1cc(/C=C2/C(=O)NN(c3cccc(C)c3)C2=O)cc([N+](=O)[O-])c1O,10.2%
3,COc1cc(/C=C2/C(=O)NN(c3ccc(Cl)cc3)C2=O)cc(OC)c1O,21.1%
4,COc1cc(/C=C2/SC(=O)NC2=O)ccc1OC(=O)c1ccco1,-7.07%
5,COc1ccc(/C=C2/C(=O)N(c3ccccc3)N=C2C)cc1OC,1.07%
6,COC(=O)c1ccc(N2NC(=O)/C(=C/c3ccc(OC)c(OC)c3)C2=O)cc1,14.3%
7,COc1ccc(/C=C2/C(=O)N(c3ccccc3)N=C2C)cc1Br,1.11%
8,CC1CCCN(CCCNC(=O)c2ccc(CS(=O)(=O)c3c(Cl)cccc3Cl)o2)C1 (centres undefined),0.97%
9,C/C(=N\NC(=O)c1ccccc1NC(=O)c1ccc(Cl)cc1)c1ccncc1,14.5%
10,Cn1nc(C(=O)N2CCN(S(=O)(=O)/C=C/c3ccccc3)CC2)c2ccccc2c1=O,1.67%
11,CCC1C2Cn3c(nc4ccccc43)C1N(C)O2 (centres undefined),-9.29%
12,CC1(C)CC(=O)C(C=NCCN2CCN(C(=O)CCl)CC2)=C(O)C1,28.9%
13,CCOC(=O)c1sc(C)c(C(=O)NCCCN2CCOCC2)c1N,-1.46%
14,COc1cc(CC(=O)OCC(=O)Nc2ccc(Cl)c(S(=O)(=O)N(C)C)c2)cc(OC)c1OC,16.7%
15,Cc1ncc(CO)c(CNc2ccc(Oc3ccccc3)cc2)c1O,41.9%
16,CCC1CCc2sc(C(=O)NCc3ccccn3)cc2C1 (centres undefined),75.2%
17,CC1CCc2sc(C(=O)NNC(=O)c3ccncc3)cc2C1 (centres undefined),71.2%
18,CCC1CCc2sc(C(=O)NNC(=S)NCC3CCCO3)cc2C1 (centres undefined),23.3%
19,O=C(NCC1CCCO1)c1cc2c(s1)CCCC2 (centres undefined),5.26%
20,CCOc1ccc(NC(=O)CCC(=O)NNC(=O)COc2ccc(C)cc2)cc1,-22.8%
21,CCOC(=O)c1c(C)[nH]c(C)c1C(=O)CSc1nncs1,-5.38%
22,Cc1[nH]ccc(=O)c1OCC(=O)O,-4.62%

# Reference: PubChem BioAssay AID488890 (Southern Research Specialized Biocontainment Screening …, 2010)
